From article PMC8384837, “Expanding the binding specificity for RNA recognition by a PUF domain”
Positions count from the first letter of the chain named.

What was measured:
Experiment in all cases: yeast three-hybrid, YBZ-1, SC-Leu-His + 0.5 mM 3-AT, 4 days
Settings in all cases: tags: N-Gal4 AD-HA kept; label: inside an RPR1-promoter hybrid RNA with tandem MS2 sites; ssRNA
PUM1 PUF domain R8-HFR = PUM1 PUF domain R8-HFR (Homo sapiens, UniProt Q14671 828-1176, N1122H;Y1123F;Q1126R)
Method in brief: (§1)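 A centromeric plasmid in strain YBZ-1 co-expressed Pumilio-1 PUF domain libraries, randomized at the three base-contacting residues of each repeat, with matching RNA elements; the strain carries a LexA–MS2 coat fusion and a HIS3 reporter. After four days on SC-Leu (input) or SC-Leu-His + 0.5 mM 3-AT (selection), the repeat regions were PCR-amplified and Illumina-sequenced. The interaction score is the log change in variant frequency from input to selection, using log2 and a pseudocount of 1 where absent.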

PUM1 PUF domain R4-SPT = PUM1 PUF domain R4-SPT (Homo sapiens, UniProt Q14671 828-1176, N971S;H972P;Q975T)
Method in brief: as §1

PUM1 PUF domain R6-VWR = target: T1, PUM1 PUF domain R6-VWR (Homo sapiens, UniProt Q14671 828-1176, N1043V;Y1044W;Q1047R)
T1 sequence: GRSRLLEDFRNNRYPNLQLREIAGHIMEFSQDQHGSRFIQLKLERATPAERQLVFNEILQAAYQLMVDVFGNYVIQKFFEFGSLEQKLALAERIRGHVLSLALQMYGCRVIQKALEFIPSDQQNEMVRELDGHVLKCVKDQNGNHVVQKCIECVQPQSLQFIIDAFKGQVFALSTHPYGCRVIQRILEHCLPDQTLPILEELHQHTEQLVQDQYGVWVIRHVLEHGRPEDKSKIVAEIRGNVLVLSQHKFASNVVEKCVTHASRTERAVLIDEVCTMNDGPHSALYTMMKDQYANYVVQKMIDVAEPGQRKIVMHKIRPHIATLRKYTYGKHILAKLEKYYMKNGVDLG
Method in brief: as §1

PUM1 PUF domain R6-DWV = target: T2, PUM1 PUF domain R6-DWV (Homo sapiens, UniProt Q14671 828-1176, N1043D;Y1044W;Q1047V)
T2 sequence: T1 sequence with V216D, R220V
Method in brief: as §1

PUM1 PUF domain R3-YFA = PUM1 PUF domain R3-YFA (Homo sapiens, UniProt Q14671 828-1176, C935Y;R936F;Q939A)
Method in brief: as §1

PUM1 PUF domain R3-YRL = PUM1 PUF domain R3-YRL (Homo sapiens, UniProt Q14671 828-1176, C935Y;Q939L)
Method in brief: as §1

PUM1 PUF domain R4-DWI = PUM1 PUF domain R4-DWI (Homo sapiens, UniProt Q14671 828-1176, N971D;H972W;Q975I)
Method in brief: as §1

PUM1 PUF domain R3-VYP = PUM1 PUF domain R3-VYP (Homo sapiens, UniProt Q14671 828-1176, C935V;R936Y;Q939P)
Method in brief: as §1

PUM1 PUF domain R6-SWG = target: T3, PUM1 PUF domain R6-SWG (Homo sapiens, UniProt Q14671 828-1176, N1043S;Y1044W;Q1047G)
T3 sequence: T1 sequence with V216S, R220G
Method in brief: as §1

PUM1 PUF domain R5-SRM = PUM1 PUF domain R5-SRM (Homo sapiens, UniProt Q14671 828-1176, C1007S;Q1011M)
Method in brief: as §1

PUM1 PUF domain R5-FHM = PUM1 PUF domain R5-FHM (Homo sapiens, UniProt Q14671 828-1176, C1007F;R1008H;Q1011M)
Method in brief: as §1

PUM1 PUF domain R7-RCC = PUM1 PUF domain R7-RCC (Homo sapiens, UniProt Q14671 828-1176, S1079R;N1080C;E1083C)
Method in brief: as §1

PUM1 PUF domain R2-PWL = PUM1 PUF domain R2-PWL (Homo sapiens, UniProt Q14671 828-1176, N899P;Y900W;Q903L)
Method in brief: as §1

PUM1 PUF domain R3-AIR = PUM1 PUF domain R3-AIR (Homo sapiens, UniProt Q14671 828-1176, C935A;R936I;Q939R)
Method in brief: as §1

PUM1 PUF domain R3-LSK = PUM1 PUF domain R3-LSK (Homo sapiens, UniProt Q14671 828-1176, C935L;R936S;Q939K)
Method in brief: as §1

PUM1 PUF domain R1-FGR = PUM1 PUF domain R1-FGR (Homo sapiens, UniProt Q14671 828-1176, S863F;R864G;Q867R)
Method in brief: as §1

PUM1 PUF domain R1-RSE = PUM1 PUF domain R1-RSE (Homo sapiens, UniProt Q14671 828-1176, S863R;R864S;Q867E)
Method in brief: as §1

PUM1 PUF domain R4-GNT = PUM1 PUF domain R4-GNT (Homo sapiens, UniProt Q14671 828-1176, N971G;H972N;Q975T)
Method in brief: as §1

PUM1 PUF domain R3-RGR = PUM1 PUF domain R3-RGR (Homo sapiens, UniProt Q14671 828-1176, C935R;R936G;Q939R)
Method in brief: as §1

PUM1 PUF domain R5-NAG = PUM1 PUF domain R5-NAG (Homo sapiens, UniProt Q14671 828-1176, C1007N;R1008A;Q1011G)
Method in brief: as §1

PUM1 PUF domain R1-FGR, sequence (Q14671 828-1176 S863F/R864G/Q867R): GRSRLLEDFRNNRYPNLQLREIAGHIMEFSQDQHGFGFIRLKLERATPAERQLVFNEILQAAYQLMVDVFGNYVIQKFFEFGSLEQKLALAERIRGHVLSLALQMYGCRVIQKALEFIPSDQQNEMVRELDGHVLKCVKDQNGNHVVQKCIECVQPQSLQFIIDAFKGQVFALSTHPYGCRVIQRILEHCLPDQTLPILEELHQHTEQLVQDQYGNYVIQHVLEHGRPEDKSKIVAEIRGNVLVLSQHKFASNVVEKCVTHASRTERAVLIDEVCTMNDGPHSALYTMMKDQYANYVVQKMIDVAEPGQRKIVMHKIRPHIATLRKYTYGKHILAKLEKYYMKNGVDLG
PUM1 PUF domain R5-FHM, sequence (Q14671 828-1176 C1007F/R1008H/Q1011M): as the sequence (Q14671 828-1176 S863F/R864G/Q867R) above, with F36S, G37R, R40Q, C180F, R181H, Q184M counted along it
PUM1 PUF domain R3-RGR, sequence (Q14671 828-1176 C935R/R936G/Q939R): as the sequence (Q14671 828-1176 S863F/R864G/Q867R) above, with F36S, G37R, R40Q, C108R, R109G, Q112R counted along it

GGCUAGAACUAGUGGAUCCCCCGGCGCCCGGCGGCUCGAGCCCGGGUAAGCGUAAAUAGUCUGCAUGCCGCCGGGCGCCAUGCCUGCAGGUCGACUCUAGAAAACAUG
binding signal (PUM1 PUF domain R8-HFR): 4.92 log2 enrichment (interaction score)

GGCUAGAACUAGUGGAUCCCCCGGCGCCCGGCGGCUCGAGCCCGGGUAAGUGUAAAUAGUCUGCAUGCCGCCGGGCGCCAUGCCUGCAGGUCGACUCUAGAAAACAUG
binding signal (PUM1 PUF domain R4-SPT): 3.95 log2 enrichment (interaction score)
binding signal (PUM1 PUF domain R6-VWR): 5.89 log2 enrichment (interaction score)
binding signal (PUM1 PUF domain R6-DWV): 2.46 log2 enrichment (interaction score)
binding signal (PUM1 PUF domain R3-YFA): 4.33 log2 enrichment (interaction score)
binding signal (PUM1 PUF domain R3-YRL): 2.11 log2 enrichment (interaction score)
binding signal (PUM1 PUF domain R4-DWI): 6.41 log2 enrichment (interaction score)
binding signal (PUM1 PUF domain R3-VYP): 5.74 log2 enrichment (interaction score)
binding signal (PUM1 PUF domain R6-SWG): 4.18 log2 enrichment (interaction score)
binding signal (PUM1 PUF domain R5-SRM): 2.84 log2 enrichment (interaction score)

GGCUAGAACUAGUGGAUCCCCCGGCGCCCGGCGGCUCGAGCCCGGGUAAGUGUGAAUAGUCUGCAUGCCGCCGGGCGCCAUGCCUGCAGGUCGACUCUAGAAAACAUG
binding signal (PUM1 PUF domain R5-FHM): 5.31 log2 enrichment (interaction score)
binding signal (PUM1 PUF domain R5-SRM): 1.99 log2 enrichment (interaction score)

GGCUAGAACUAGUGGAUCCCCCGGCGCCCGGCGGCUCGAGCCCGGGUAAGUCUAAAUAGUCUGCAUGCCGCCGGGCGCCAUGCCUGCAGGUCGACUCUAGAAAACAUG
binding signal (PUM1 PUF domain R7-RCC): 2.43 log2 enrichment (interaction score)

GGCUAGAACUAGUGGAUCCCCCGGCGCCCGGCGGCUCGAGCCCGGGUAAGUGUAAAGAGUCUGCAUGCCGCCGGGCGCCAUGCCUGCAGGUCGACUCUAGAAAACAUG
binding signal (PUM1 PUF domain R2-PWL): 6.99 log2 enrichment (interaction score)

GGCUAGAACUAGUGGAUCCCCCGGCGCCCGGCGGCUCGAGCCCGGGUAAGUGUAAGUAGUCUGCAUGCCGCCGGGCGCCAUGCCUGCAGGUCGACUCUAGAAAACAUG
binding signal (PUM1 PUF domain R3-AIR): 2.87 log2 enrichment (interaction score)
binding signal (PUM1 PUF domain R3-LSK): 6.88 log2 enrichment (interaction score)

GGCUAGAACUAGUGGAUCCCCCGGCGCCCGGCGGCUCGAGCCCGGGUAAGUGUAAAUCGUCUGCAUGCCGCCGGGCGCCAUGCCUGCAGGUCGACUCUAGAAAACAUG
binding signal (PUM1 PUF domain R1-FGR): 0.54 log2 enrichment (interaction score)
binding signal (PUM1 PUF domain R1-RSE): 2.49 log2 enrichment (interaction score)

GGCUAGAACUAGUGGAUCCCCCGGCGCCCGGCGGCUCGAGCCCGGGUAAGUGUAAAUUGUCUGCAUGCCGCCGGGCGCCAUGCCUGCAGGUCGACUCUAGAAAACAUG
binding signal (PUM1 PUF domain R1-FGR): 3.11 log2 enrichment (interaction score)

GGCUAGAACUAGUGGAUCCCCCGGCGCCCGGCGGCUCGAGCCCGGGUAAGUGUAAAUGGUCUGCAUGCCGCCGGGCGCCAUGCCUGCAGGUCGACUCUAGAAAACAUG
binding signal (PUM1 PUF domain R1-RSE): 0.71 log2 enrichment (interaction score)

GGCUAGAACUAGUGGAUCCCCCGGCGCCCGGCGGCUCGAGCCCGGGUAAGUGUACAUAGUCUGCAUGCCGCCGGGCGCCAUGCCUGCAGGUCGACUCUAGAAAACAUG
binding signal (PUM1 PUF domain R4-SPT): 1.24 log2 enrichment (interaction score)
binding signal (PUM1 PUF domain R4-DWI): 5.64 log2 enrichment (interaction score)
binding signal (PUM1 PUF domain R4-GNT): 0.59 log2 enrichment (interaction score)

GGCUAGAACUAGUGGAUCCCCCGGCGCCCGGCGGCUCGAGCCCGGGUAAGUGUAAUUAGUCUGCAUGCCGCCGGGCGCCAUGCCUGCAGGUCGACUCUAGAAAACAUG
binding signal (PUM1 PUF domain R3-RGR): 2.38 log2 enrichment (interaction score)
binding signal (PUM1 PUF domain R3-VYP): 2.9 log2 enrichment (interaction score)
binding signal (PUM1 PUF domain R3-LSK): 5.2 log2 enrichment (interaction score)

GGCUAGAACUAGUGGAUCCCCCGGCGCCCGGCGGCUCGAGCCCGGGUAAGUGAAAAUAGUCUGCAUGCCGCCGGGCGCCAUGCCUGCAGGUCGACUCUAGAAAACAUG
binding signal (PUM1 PUF domain R6-VWR): 3.34 log2 enrichment (interaction score)
binding signal (PUM1 PUF domain R6-SWG): 1.35 log2 enrichment (interaction score)

GGCUAGAACUAGUGGAUCCCCCGGCGCCCGGCGGCUCGAGCCCGGGUAAGUGUUAAUAGUCUGCAUGCCGCCGGGCGCCAUGCCUGCAGGUCGACUCUAGAAAACAUG
binding signal (PUM1 PUF domain R5-NAG): 4.83 log2 enrichment (interaction score)

GGCUAGAACUAGUGGAUCCCCCGGCGCCCGGCGGCUCGAGCCCGGGUAAGUGUAUAUAGUCUGCAUGCCGCCGGGCGCCAUGCCUGCAGGUCGACUCUAGAAAACAUG
binding signal (PUM1 PUF domain R4-GNT): 3.55 log2 enrichment (interaction score)
